According to PubChem BioAssay AID1224860 (National Center for Advancing Translational Sciences (NCATS), 2016):
Results filed as inconclusive are left out. Entries that show only a call come without a potency. The source made the active and inactive calls. Calls come from the whole dose curve; as a rule, active = well fitted cell-killing curve with a large enough effect; inconclusive = small, poorly fitted or top-dose-only effect; inactive = flat fitted curve, though single readings scatter.

experiment: Compound cytotoxicity measured by an ATP content assay as a counter-screen for lead compounds in human iPSC derived neural progenitor cells (hNPCs); settings: human iPSC-derived NPC viability, ATP luminescence; series mostly up to 46.1 µM
Summary of the method: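 hNPCs (human iPSC-derived) seeded 16–20 h, then exposed to compound for 6, 24 or 72 h at 37 C. ATP-content luminescence read after 10 min at room temperature; cytotoxicity expressed as percent inhibition of viability.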

Structure (SMILES) | Potency
C[C@@H]1CCN(C(=O)CC#N)C[C@H]1N(C)c1ncnc2[nH]ccc12 | inactive
CCCCCCOc1ccccc1C(N)=O | inactive
CN1CCN(c2cc3c(nn2)Oc2ccccc2N3C)CC1 | inactive
Cc1cc(O)c2ccccc2c1O | 4.89 µM (active)
CNC1[C@H](O)C(O[C@@H]2C(O)C(O[C@H]3O[C@H]([C@@H](C)NC)CC[C@H]3N)[C@@H](N)C[C@H]2N)OC[C@]1(C)O (some centres not stated) | inactive
COc1ccnc2c1CCCCC2S(=O)c1nc2ccccc2[nH]1 (configuration not stated) | inactive
Cc1c(C(=O)O)c(O)cc2c1C(=O)c1c(O)c([C@@H]3O[C@H](CO)[C@@H](O)[C@H](O)[C@H]3O)c(O)c(O)c1C2=O | inactive
CC(C)OC(=O)CCCC=CC[C@@H]1[C@H](C=C[C@@H](O)COc2cccc(C(F)(F)F)c2)[C@H](O)C[C@@H]1O | inactive
O=C(c1ccccc1)c1ccc2n1CCC2C(=O)O (configuration not stated) | inactive
Nc1nc2ccc([N+](=O)[O-])cc2s1 | inactive
c1ccc(CCNc2nc(-c3ccccc3)cs2)cc1 | inactive
O=C(O)[C@H](CC(=O)N1C[C@@H]2CCCC[C@H]2C1)Cc1ccccc1 | inactive
CC(C(=O)O)c1ccc(-c2ccccc2)c(F)c1 (configuration not stated) | inactive
CCC(C(=O)O)c1ccc(N2Cc3ccccc3C2=O)cc1 (configuration not stated) | inactive
O=c1[nH]nc(Sc2ncc([N+](=O)[O-])s2)n1-c1ccc2c(c1)OCCO2 | 1.73 µM (active)
CS(=O)(=O)c1ccc(-c2cn3ccccc3n2)cc1 | 7.74 µM (active)
COc1cccc(-c2cc(=O)c3ccccc3o2)c1N | 15.5 µM (active)
